Results filed as inconclusive are left out. The source made the active and inactive calls. Unless noted, the call rests on the fitted dose curve; in most records, active means well fitted curve in the direction sought with a large enough effect in the repeat runs; inconclusive means weak or mixed curves; inactive means no such curve, though single readings can be large; an effect the other way counts as inactive or inconclusive.
Target: Androgen receptor (Homo sapiens) (UniProt P10275)
Assay: qHTS assay to identify small molecule antagonists of the androgen receptor (AR) signaling pathway using the MDA cell line in the presence of 0.5 nM R1881 (AID 1259243); further: nearly all actives have a fitted effect of over 50% in size; further: potency means the concentration at half of the fitted maximal effect
Settings: MDA-kb2 MMTV-luciferase, R1881 0.5 nM, 16 h; series mostly up to 42.5 µM; activity, negative = inhibition: at the top concentration
How it was run: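 MDA-kb2, MMTV-luc (AR/GR elements); 3,000 cells/well; cpd + 0.5 nM R1881 final; 16 hr 37C, 0% CO2; ONE-Glo 30 min RT; luminescence.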
On the % scale 0 is the no-effect control and ±100 the full control effect.

Sequence of Androgen receptor (Homo sapiens) (P10275 whole entry, looked up): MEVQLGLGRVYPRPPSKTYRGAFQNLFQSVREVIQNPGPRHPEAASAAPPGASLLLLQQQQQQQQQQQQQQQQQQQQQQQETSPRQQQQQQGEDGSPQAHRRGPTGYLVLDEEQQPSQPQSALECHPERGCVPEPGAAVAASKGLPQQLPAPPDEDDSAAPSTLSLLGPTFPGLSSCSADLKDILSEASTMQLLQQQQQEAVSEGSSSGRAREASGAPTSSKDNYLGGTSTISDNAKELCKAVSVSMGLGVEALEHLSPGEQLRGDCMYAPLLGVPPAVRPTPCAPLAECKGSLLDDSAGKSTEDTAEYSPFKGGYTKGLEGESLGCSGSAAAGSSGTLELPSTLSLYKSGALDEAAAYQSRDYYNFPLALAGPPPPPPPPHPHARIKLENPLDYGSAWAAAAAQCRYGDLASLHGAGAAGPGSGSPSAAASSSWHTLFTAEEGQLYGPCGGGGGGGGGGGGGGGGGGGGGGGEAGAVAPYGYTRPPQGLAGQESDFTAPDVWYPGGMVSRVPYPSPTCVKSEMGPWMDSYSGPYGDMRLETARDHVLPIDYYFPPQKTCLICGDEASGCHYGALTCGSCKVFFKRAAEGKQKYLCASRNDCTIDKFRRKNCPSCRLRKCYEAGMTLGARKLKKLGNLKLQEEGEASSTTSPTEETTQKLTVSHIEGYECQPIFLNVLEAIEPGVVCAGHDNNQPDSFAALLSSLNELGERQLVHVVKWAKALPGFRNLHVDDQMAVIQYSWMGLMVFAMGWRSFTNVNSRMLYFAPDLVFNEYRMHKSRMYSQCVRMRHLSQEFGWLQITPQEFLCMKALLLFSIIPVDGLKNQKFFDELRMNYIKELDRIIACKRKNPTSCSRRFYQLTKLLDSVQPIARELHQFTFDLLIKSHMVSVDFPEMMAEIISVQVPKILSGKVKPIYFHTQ

SMILES | activity, negative = inhibition | Potency
COc1ccc([C@@H]2Sc3ccccc3NC(=O)[C@@H]2O)cc1 | -17.3% (inactive) | –
CC1=NN(c2ccc(C(=O)O)cc2)C(=O)C1 | 1.85% [at 92.4 µM] (inactive) | –
CNC(=S)NC | -23.9% [at 92.4 µM] (inactive) | –
CCc1cccc(N(C)C(N)=Nc2cccc3ccccc23)c1 | -14.1% (inactive) | –
NCC1CCCC(CN)C1 (stereo not drawn) | -7.95% [at 92.4 µM] (inactive) | –
COc1cc2c(cc1OC)-c1cc(=Nc3c(C)cc(C)cc3C)n(C)c(=O)n1CC2 | -24.5% (inactive) | –
C=CC(=C)CCCC(C)(C)OC(C)=O | -0.0806% [at 92.4 µM] (inactive) | –
OCC1CC=CCC1 (stereo not drawn) | 4.37% [at 92.4 µM] (inactive) | –
CO[C@H]1C=CO[C@@]2(C)Oc3c(C)c(O)c4c(O)c(c5c(c4c3C2=O)=NC2(CCN(CC(C)C)CC2)N=5)NC(=O)/C(C)=C\C=C/[C@H](C)[C@H](O)[C@@H](C)[C@@H](O)[C@@H](C)[C@H](OC(C)=O)[C@@H]1C | – | 67.1 µM (active)
COC(=O)c1cc(Cl)ccc1NS(=O)(=O)C(F)(F)F | 0.895% (inactive) | –
CCOCCn1c(C2CCN(CCc3ccc(C(C)(C)C(=O)O)cc3)CC2)nc2ccccc21 | 0.927% (inactive) | –

Target: Estrogen receptor (Homo sapiens) (UniProt P03372)
Sequence (P03372 whole entry, looked up): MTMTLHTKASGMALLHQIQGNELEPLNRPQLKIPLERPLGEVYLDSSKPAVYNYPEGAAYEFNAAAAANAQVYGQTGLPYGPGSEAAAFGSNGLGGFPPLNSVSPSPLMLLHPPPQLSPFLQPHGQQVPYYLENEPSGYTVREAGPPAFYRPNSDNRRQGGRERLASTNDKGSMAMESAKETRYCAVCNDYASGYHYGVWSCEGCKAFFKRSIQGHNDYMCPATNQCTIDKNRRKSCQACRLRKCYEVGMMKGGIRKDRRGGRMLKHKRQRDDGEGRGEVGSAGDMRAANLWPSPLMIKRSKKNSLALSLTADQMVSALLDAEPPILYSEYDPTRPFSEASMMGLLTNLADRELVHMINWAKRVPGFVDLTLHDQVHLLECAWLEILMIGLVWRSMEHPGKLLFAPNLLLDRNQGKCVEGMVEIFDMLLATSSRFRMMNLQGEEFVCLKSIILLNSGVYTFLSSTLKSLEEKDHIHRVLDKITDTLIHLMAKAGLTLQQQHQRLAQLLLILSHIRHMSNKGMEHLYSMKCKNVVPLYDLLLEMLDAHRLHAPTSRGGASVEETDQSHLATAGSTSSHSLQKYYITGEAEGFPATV
Assay: qHTS assay to identify small molecule antagonists of the estrogen receptor alpha (ER-alpha) signaling pathway using the BG1 cell line in the presence of 0.1 nM 17-beta-estradiol (AID 1259244); further: nearly all actives have a fitted effect of over 50% in size; further: potency means the concentration at half of the fitted maximal effect
Settings: VM7Luc4E2 (BG1) ERE-luciferase, antagonist mode, 0.1 nM E2, 22 h; series mostly up to 92.4 µM; activity change, negative = inhibition: at the top concentration
How it was run: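 Luminescence after ONE-Glo (30 min, room temperature) measured ERE-luciferase activity in VM7Luc4E2 cells treated 22 h with compound and 0.1 nM final 17beta-estradiol as stimulator.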

SMILES | activity change, negative = inhibition | Potency
CC(CCc1ccc2c(c1)OCO2)NN (stereo not drawn) | 28.5% [at 42.5 µM] (inactive) | –
CO[Si](C)(OC)OC | 7.84% (inactive) | –
CCC1(C)CC(=O)NC1=O (stereo not drawn) | 0.654% [at 42.5 µM] (inactive) | –
CC(=O)CC(c1ccc([N+](=O)[O-])cc1)c1c(O)c2ccccc2oc1=O (stereo not drawn) | -0.233% [at 42.5 µM] (inactive) | –
CSc1ccc(Oc2ccc(S(N)(=O)=O)cc2CN(C)C)cc1C | – | 68.6 µM (active)
O=C(O)C(Cc1cc(I)c(O)c(I)c1)c1ccccc1 (stereo not drawn) | 3.91% [at 42.5 µM] (inactive) | –
CNC(=S)NC | -8.59% (inactive) | –
CCCCC(=O)O[C@]1(C(=O)CO)CC[C@H]2[C@@H]3CCC4=CC(=O)CC[C@]4(C)[C@H]3[C@@H](O)C[C@@]21C | 17.4% [at 42.5 µM] (inactive) | –
C1COCO1 | -0.971% (inactive) | –
Cc1ccnc2ccccc12 | 0.223% (inactive) | –
CC(=O)Oc1ccc(C(=C2CCCCC2)c2ccc(OC(C)=O)cc2)cc1 | -9.86% [at 42.5 µM] (inactive) | –
ON(Cc1ccccc1)Cc1ccccc1 | 12% (inactive) | –
CCC(C)(C)C1CCC(O)CC1 (stereo not drawn) | 7.19% (inactive) | –
c1cc[c]([Bi]([c]2ccccc2)[c]2ccccc2)cc1 | 42.7% (inactive) | –
COc1cc2c(cc1OC)-c1cc(=Nc3c(C)cc(C)cc3C)n(C)c(=O)n1CC2 | -14.7% [at 42.5 µM] (inactive) | –
NC(=O)N(O)[C@@H]1COc2cc(OCc3ccccc3)ccc21 | – | 43.3 µM (active)
CN1CCN(c2c(F)cc3c(=O)c(C(=O)O)cn4c3c2OCN4C)CC1 | 2.06% [at 19 µM] (inactive) | –
OCC1CC=CCC1 (stereo not drawn) | 0.132% (inactive) | –
CO[C@H]1C=CO[C@@]2(C)Oc3c(C)c(O)c4c(O)c(c5c(c4c3C2=O)=NC2(CCN(CC(C)C)CC2)N=5)NC(=O)/C(C)=C\C=C/[C@H](C)[C@H](O)[C@@H](C)[C@@H](O)[C@@H](C)[C@H](OC(C)=O)[C@@H]1C | – | 59.8 µM (active)
CN1Cc2cc(C(=O)N3CCC(C4CCNCC4)CC3)ccc2N[C@@H](CC(=O)O)C1=O | 13.9% [at 42.5 µM] (inactive) | –
CCOCCn1c(C2CCN(CCc3ccc(C(C)(C)C(=O)O)cc3)CC2)nc2ccccc21 | 0.0421% [at 42.5 µM] (inactive) | –
CCc1c2c(nc3ccc(OC(=O)N4CCC(N5CCCCC5)CC4)cc13)-c1cc3c(c(=O)n1C2)COC(=O)[C@]3(O)CC | – | 23.7 µM (active)
CC1CC(=O)NN=C1c1ccc(NCC(C)(C)NCC(O)COc2cc(Cl)ccc2C#N)cc1 (stereo not drawn) | -9.52% [at 42.5 µM] (inactive) | –

Tested on: not listed separately
Assay: qHTS assay to identify small molecule phospholipidosis (PLD) inducers (AID 1259344; active means well fitted curve in the direction sought with a large enough effect; an effect the other way counts as inactive or inconclusive)
Settings: HepG2 phospholipidosis, LipidTOX Red imaging, 24 h; series mostly up to 38.3 µM; PLD induction: at the top concentration
How it was run: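 Cells (HepG2, 900 per well) attach for 4 h, receive LipidTOX Red and compound together, incubate 24 h at 37 C, are fixed 30 min with paraformaldehyde/Hoechst, then imaged at one site per well.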

SMILES | PLD induction
CC(CCc1ccc2c(c1)OCO2)NN (stereo not drawn) | -1.96% (inactive)
CCC1(C)CC(=O)NC1=O (stereo not drawn) | -0.0918% (inactive)
CC(=O)CC(c1ccc([N+](=O)[O-])cc1)c1c(O)c2ccccc2oc1=O (stereo not drawn) | 2.15% [at 15.5 µM] (inactive)
Nc1nc(Cl)nc2c1ncn2[C@@H]1O[C@H](CO)[C@@H](O)[C@@H]1F | 0.982% (inactive)
O=C(O)C(Cc1cc(I)c(O)c(I)c1)c1ccccc1 (stereo not drawn) | -0.368% (inactive)
CO[C@@]12[C@H](COC(N)=O)C3=C(C(=O)C(C)=C(N)C3=O)N1C[C@@H]1N[C@@H]12 | -1.82% (inactive)
CCCCC(=O)O[C@]1(C(=O)CO)CC[C@H]2[C@@H]3CCC4=CC(=O)CC[C@]4(C)[C@H]3[C@@H](O)C[C@@]21C | 0.148% (inactive)
CC(=O)Oc1ccc(C(=C2CCCCC2)c2ccc(OC(C)=O)cc2)cc1 | -0.424% (inactive)
CCc1cccc(N(C)C(N)=Nc2cccc3ccccc23)c1 | 15.6% (inactive)
COc1cc2c(cc1OC)-c1cc(=Nc3c(C)cc(C)cc3C)n(C)c(=O)n1CC2 | 1.75% (inactive)
Cc1ccccc1N1C(=O)c2cc(S(N)(=O)=O)c(Cl)cc2NC1C (stereo not drawn) | -0.42% (inactive)
O=C(OCCOCCO)c1ccccc1Nc1cccc(C(F)(F)F)c1 | -0.176% [at 15.5 µM] (inactive)
CN1CCN(c2c(F)cc3c(=O)c(C(=O)O)cn4c3c2OCN4C)CC1 | 7.3% (inactive)
CO[C@H]1C=CO[C@@]2(C)Oc3c(C)c(O)c4c(O)c(c5c(c4c3C2=O)=NC2(CCN(CC(C)C)CC2)N=5)NC(=O)/C(C)=C\C=C/[C@H](C)[C@H](O)[C@@H](C)[C@@H](O)[C@@H](C)[C@H](OC(C)=O)[C@@H]1C | 8.79% (inactive)
CCc1c2c(nc3ccc(OC(=O)N4CCC(N5CCCCC5)CC4)cc13)-c1cc3c(c(=O)n1C2)COC(=O)[C@]3(O)CC | 10.7% (inactive)

Tested on: not listed separately
Assay: qHTS assay to identify small molecule HDAC inhibitors (AID 1259364); further: potency means the concentration at half of the fitted maximal effect;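 further: wild-type HCT-116 cells with endogenous class I/II HDAC activity; nearly all actives have a fitted effect of over 45% in size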; on activity change, negative = inhibition: top concentration of the series differs between compounds
Settings: HCT-116 HDAC-Glo I/II luminescence, 2 h; series mostly up to 92.4 µM; activity change, negative = inhibition: at the top concentration
How it was run: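 HCT-116 (wild type), 1,500 cells/well, overnight; compound 2 hr 37C 5% CO2; HDAC-Glo I/II reagent 30 min RT; luminescence readout.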

SMILES | activity change, negative = inhibition | Potency
CC(CCc1ccc2c(c1)OCO2)NN (stereo not drawn) | 3.2% [at 42.5 µM] (inactive) | –
CO[Si](C)(OC)OC | -0.313% (inactive) | –
CCC1(C)CC(=O)NC1=O (stereo not drawn) | -1.5% [at 42.5 µM] (inactive) | –
CSc1ccc(Oc2ccc(S(N)(=O)=O)cc2CN(C)C)cc1C | 0.785% (inactive) | –
COc1ccc([C@@H]2Sc3ccccc3NC(=O)[C@@H]2O)cc1 | 2.86% [at 42.5 µM] (inactive) | –
C=CC(C)(C)CC(=O)OC | 2.94% (inactive) | –
O=C(O)C(Cc1cc(I)c(O)c(I)c1)c1ccccc1 (stereo not drawn) | -4.23% [at 42.5 µM] (inactive) | –
CO[C@@]12[C@H](COC(N)=O)C3=C(C(=O)C(C)=C(N)C3=O)N1C[C@@H]1N[C@@H]12 | 5.21% [at 42.5 µM] (inactive) | –
CC1=NN(c2ccc(C(=O)O)cc2)C(=O)C1 | 7.01% (inactive) | –
CN(C)C(=O)Nc1ccc(Oc2ccc(Cl)cc2)cc1 | -18.8% (inactive) | –
CNC(=S)NC | 3.52% (inactive) | –
C1COCO1 | 14.6% (inactive) | –
Cc1ccnc2ccccc12 | -0.753% (inactive) | –
CO[C@H]1O[C@H](CO)[C@@H](O)[C@H](O)[C@H]1O | 6.01% (inactive) | –
CC(=O)Oc1ccc(C(=C2CCCCC2)c2ccc(OC(C)=O)cc2)cc1 | -7.2% [at 42.5 µM] (inactive) | –
CCCCCCCC/C=C\CCCCCCCC(=O)OC | -2.18% (inactive) | –
ON(Cc1ccccc1)Cc1ccccc1 | -23.9% (inactive) | –

SMILES | activity change, negative = inhibition | Potency
CCC(C)(C)C1CCC(O)CC1 (stereo not drawn) | 3.35% (inactive) | –
CC(C)(C)C(=O)O | 5.78% (inactive) | –
NCC1CCCC(CN)C1 (stereo not drawn) | 1.92% (inactive) | –
Cc1occc1C(=O)Nc1ccc(C(=O)N2CCC(F)(F)/C(=C\C(=O)N3CCC(N4CCCCC4)CC3)c3ccccc32)cc1 | 1.42% [at 42.5 µM] (inactive) | –
COc1cc2c(cc1OC)-c1cc(=Nc3c(C)cc(C)cc3C)n(C)c(=O)n1CC2 | -12.7% [at 42.5 µM] (inactive) | –
Cc1ccccc1N1C(=O)c2cc(S(N)(=O)=O)c(Cl)cc2NC1C (stereo not drawn) | 4.06% [at 42.5 µM] (inactive) | –
C=CC(=C)CCCC(C)(C)OC(C)=O | -0.0808% (inactive) | –
NC(=O)N(O)[C@@H]1COc2cc(OCc3ccccc3)ccc21 | – | 1.72 µM (active)
CN1CCN(c2c(F)cc3c(=O)c(C(=O)O)cn4c3c2OCN4C)CC1 | 8.76% [at 19 µM] (inactive) | –
OCC1CC=CCC1 (stereo not drawn) | -0.327% (inactive) | –
CC(C)CCCCCOC(=O)CCCCC(=O)OCCCCCC(C)C | 7.41% (inactive) | –
CO[C@H]1C=CO[C@@]2(C)Oc3c(C)c(O)c4c(O)c(c5c(c4c3C2=O)=NC2(CCN(CC(C)C)CC2)N=5)NC(=O)/C(C)=C\C=C/[C@H](C)[C@H](O)[C@@H](C)[C@@H](O)[C@@H](C)[C@H](OC(C)=O)[C@@H]1C | -8.37% (inactive) | –
CN1Cc2cc(C(=O)N3CCC(C4CCNCC4)CC3)ccc2N[C@@H](CC(=O)O)C1=O | -0.379% [at 42.5 µM] (inactive) | –
COC(=O)c1cc(Cl)ccc1NS(=O)(=O)C(F)(F)F | -8.53% [at 42.5 µM] (inactive) | –
CCOCCn1c(C2CCN(CCc3ccc(C(C)(C)C(=O)O)cc3)CC2)nc2ccccc21 | -1.59% [at 42.5 µM] (inactive) | –
CCc1c2c(nc3ccc(OC(=O)N4CCC(N5CCCCC5)CC4)cc13)-c1cc3c(c(=O)n1C2)COC(=O)[C@]3(O)CC | 0.523% [at 42.5 µM] (inactive) | –
CC1CC(=O)NN=C1c1ccc(NCC(C)(C)NCC(O)COc2cc(Cl)ccc2C#N)cc1 (stereo not drawn) | 6.16% [at 42.5 µM] (inactive) | –
